Inconclusive results are not listed. A call without a number means that no potency is given here. Unmarked numbers belong to inactive results. The source made the active and inactive calls. Unless noted, the call rests on the fitted dose curve.

Test system in the first test: not listed separately
Nature of the test: qHTS for Inhibitors of the Functional Ribonucleoprotein Complex (vRNP) of Lymphocytic Choriomeningitis Arenaviruses (LCMV): Viability assay - alamar blue signal for LCMV Primary Screen (AID 1347085; calls by dose curve; tested in HEK293 reporter line; further: nearly all actives have a fitted effect of over 80% in size). The settings on record: alamar blue viability counter-screen, LCMV vRNP screen cells; series mostly up to 57.5 µM. Background: In qHTS, concentration-response curves come from the screen itself.
Consider `O=C(O)Cc1cccc(-c2cc(CCCCCCc3ccc(O[C@H]4O[C@H](CO)[C@@H](O)[C@H](O)[C@@H]4O)c(-c4cccc(CC(=O)O)c4)c3)ccc2O[C@H]2O[C@H](CO)[C@@H](O)[C@H](O)[C@@H]2O)c1`, for which the activity change, negative = lower viability is 2.8% [at 0.757 µM].

With `NC(=O)N[C@@H](CCC(=O)O)C(=O)O`, the Potency entry is “inactive”.

Turning to `Nc1ccn([C@@H]2CS[C@H](CO)O2)c(=O)n1`, the Potency entry was “inactive”.

`Cn1cc(S(C)=O)c(=O)c2ccc(F)cc21` (stereo not drawn): the Potency result is “inactive”.

In the case of `Oc1ccccc1-c1nnco1`, the Potency entry was “inactive”.

Regarding `O=C(O)c1cc(=O)[nH]c(=O)[nH]1`, the Potency result was “inactive”.

Turning to `CC1(C)OC(=O)NC1=O`, the Potency result is “inactive”.

In the case of `O=C(Oc1ccccc1)c1ccccc1O`, the Potency result is “inactive”.

As for `CC(C)(C)NC[C@H](O)COc1nsnc1N1CCOCC1`, the Potency entry is “inactive”.

Take `CCCCCC=CCC=CCCCCCCCC(=O)OCC`: the Potency entry was “inactive”.

As to `CC1CC(OC(=O)c2ccccc2O)CC(C)(C)C1` (stereo not drawn), the Potency result is “inactive”.

As to `Cc1ccc(C(=O)c2ccc(CC(=O)O)n2C)cc1`, the Potency entry is “inactive”.

Consider `O=C(C1CCCCC1)N1CC(=O)N2CCCc3ccccc3C2C1` (stereo not drawn), for which the Potency entry was “inactive”.

As to `O=C(Nc1ccc(Cl)c(Cl)c1)C1CC1`, the Potency entry is “inactive”.

`CC(C)=CCC1C(=O)N(c2ccccc2)N(c2ccccc2)C1=O`: the Potency entry is “inactive”.

With `CC(C)NCC(O)c1cc(O)cc(O)c1` (stereo not drawn), the Potency entry is “inactive”.

`NS(=O)(=O)c1cc2c(cc1Cl)NC(CC1CCCC1)NS2(=O)=O` (stereo not drawn): the Potency result is “inactive”.

As for `Nc1ccc(S(=O)(=O)c2ccc(N)cc2)cc1`, the Potency result was “inactive”.

In the case of `CCCCCCCCCCCCCCCCCC(=O)OCC(O)CO` (stereo not drawn), the Potency entry was “inactive”.

In the case of `Cc1c[nH]c2ccccc12`, the Potency entry was “inactive”.

As for `CC(=O)Nc1ccc(CC(=O)O)cc1`, the Potency result is “inactive”.

Regarding `NNC(=O)c1ccncc1`, the Potency result was “inactive”.

In the case of `CC(=O)O[C@@H]1CC2C3CCc4cc(OC(=O)c5ccccc5)ccc4C3CCC2(C)[C@H]1OC(C)=O` (stereo partly drawn), the Potency entry is “inactive”.

On to `Oc1ccc(Cl)c2cccnc12`, for which the Potency entry is “inactive”.

For the compound `CC(=O)Nc1ccccc1`, the Potency result is “inactive”.

Consider `C[C@H]1C[C@H](O)c2ccsc2S1(=O)=O`, for which the Potency result is “inactive”.

`CCCCC(CC)CN1CN(CC(CC)CCCC)CC(C)(N)C1` (stereo not drawn): the Potency entry was “inactive”.

Regarding `COc1cc(/C=C/C(=O)O[C@H]2CC[C@]34C[C@]35CC[C@]3(C)[C@@H]([C@H](C)CCC=C(C)C)CC[C@@]3(C)[C@@H]5CC[C@H]4C2(C)C)ccc1O`, the Potency result was “inactive”.

On to `CC(O)CN(CCN(CC(C)O)CC(C)O)CC(C)O` (stereo not drawn), for which the Potency entry was “inactive”.

As to `CC1(COc2ccc(CC3SC(=O)NC3=O)cc2)CCCCC1` (stereo not drawn), the Potency result was “inactive”.

In the case of `Cc1noc(NS(=O)(=O)c2ccc(N)cc2)c1C`, the Potency entry is “inactive”.

In the case of `CC(C)Cn1cnc2c(N)nc3ccccc3c21`, the Potency result was “inactive”.

Consider `CC(=O)N(CC(O)CO)c1c(I)c(C(=O)NCCO)c(I)c(C(=O)NCC(O)CO)c1I` (stereo not drawn), for which the Potency result is “inactive”.

In the case of `CC(=O)OC(C)C[N+](C)(C)C` (stereo not drawn), the Potency entry was “inactive”.

For the compound `CC[C@H](C)C(=O)O[C@H]1C[C@H](O)C=C2C=C[C@H](C)[C@H](CC[C@@H](O)C[C@@H](O)CC(=O)O)[C@H]21`, the Potency entry was “inactive”.

Turning to `Nc1ccc(C(=O)O)cc1`, the Potency entry was “inactive”.

As to `O=C(O)CN1C(=O)c2cccc3cccc(c23)C1=O`, the Potency entry is “inactive”.

Consider `O=C1OC(CN2CCOCC2)CN1/N=C/c1ccc([N+](=O)[O-])o1` (stereo not drawn), for which the Potency entry was “inactive”.

For the compound `Nc1ncnc2c1ncn2Cc1c(F)cccc1Cl`, the Potency entry was “inactive”.

The target of the next test is Nucleoprotein (Lymphocytic choriomeningitis virus (strain Armstrong)) (UniProt P09992). Nature of the test: qHTS for Inhibitors of the Functional Ribonucleoprotein Complex (vRNP) of Lymphocytic Choriomeningitis Arenaviruses (LCMV): LCMV Primary Screen - GLuc reporter signal (AID 1347086). Further: nearly all actives have a fitted effect of over 70% in size. The settings on record: LCMV minigenome vRNP cell assay, Gaussia luciferase reporter; series mostly up to 57.5 µM.
Chain of Nucleoprotein (Lymphocytic choriomeningitis virus (strain Armstrong)) (P09992 whole entry, looked up): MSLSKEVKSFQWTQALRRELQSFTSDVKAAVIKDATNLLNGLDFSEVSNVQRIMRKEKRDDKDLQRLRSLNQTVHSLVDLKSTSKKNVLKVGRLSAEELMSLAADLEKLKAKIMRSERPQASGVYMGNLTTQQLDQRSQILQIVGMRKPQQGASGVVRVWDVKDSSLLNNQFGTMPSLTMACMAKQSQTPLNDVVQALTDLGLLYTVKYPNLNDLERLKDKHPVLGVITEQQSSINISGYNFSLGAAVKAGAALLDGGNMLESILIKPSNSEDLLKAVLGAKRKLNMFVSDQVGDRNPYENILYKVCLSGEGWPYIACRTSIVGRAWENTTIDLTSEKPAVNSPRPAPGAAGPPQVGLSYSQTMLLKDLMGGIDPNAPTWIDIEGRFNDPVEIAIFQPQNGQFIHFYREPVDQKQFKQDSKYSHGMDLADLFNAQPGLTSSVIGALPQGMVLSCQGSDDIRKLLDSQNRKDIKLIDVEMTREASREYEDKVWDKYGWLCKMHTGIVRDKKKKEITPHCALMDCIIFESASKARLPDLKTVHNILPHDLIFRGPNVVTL
In the case of `O=C(O)Cc1cccc(-c2cc(CCCCCCc3ccc(O[C@H]4O[C@H](CO)[C@@H](O)[C@H](O)[C@@H]4O)c(-c4cccc(CC(=O)O)c4)c3)ccc2O[C@H]2O[C@H](CO)[C@@H](O)[C@H](O)[C@@H]2O)c1`, the activity change, negative = inhibition is 2.06% [at 0.757 µM].

Turning to `NC(=O)N[C@@H](CCC(=O)O)C(=O)O`, the Potency entry is “inactive”.

`Nc1ccn([C@@H]2CS[C@H](CO)O2)c(=O)n1`: the Potency entry was “inactive”.

With `Cn1cc(S(C)=O)c(=O)c2ccc(F)cc21` (stereo not drawn), the Potency result was “inactive”.

`Oc1ccccc1-c1nnco1`: the Potency entry is “inactive”.

With `O=C(O)c1cc(=O)[nH]c(=O)[nH]1`, the Potency entry was “inactive”.

Take `CC1(C)OC(=O)NC1=O`: the Potency entry was “inactive”.

As to `O=C(Oc1ccccc1)c1ccccc1O`, the Potency result was “inactive”.

Regarding `CC(C)(C)NC[C@H](O)COc1nsnc1N1CCOCC1`, the Potency result was “inactive”.

`CCCCCC=CCC=CCCCCCCCC(=O)OCC`: the Potency result is “inactive”.

Take `CC1CC(OC(=O)c2ccccc2O)CC(C)(C)C1` (stereo not drawn): the Potency result is “inactive”.

Consider `Cc1ccc(C(=O)c2ccc(CC(=O)O)n2C)cc1`, for which the Potency entry is “inactive”.

As for `O=C(C1CCCCC1)N1CC(=O)N2CCCc3ccccc3C2C1` (stereo not drawn), the Potency result is “inactive”.

With `O=C(Nc1ccc(Cl)c(Cl)c1)C1CC1`, the Potency result was “inactive”.

In the case of `CC(C)=CCC1C(=O)N(c2ccccc2)N(c2ccccc2)C1=O`, the Potency entry was “inactive”.

As to `CC(C)NCC(O)c1cc(O)cc(O)c1` (stereo not drawn), the Potency result was “inactive”.

As to `NS(=O)(=O)c1cc2c(cc1Cl)NC(CC1CCCC1)NS2(=O)=O` (stereo not drawn), the Potency result is “inactive”.

In the case of `Nc1ccc(S(=O)(=O)c2ccc(N)cc2)cc1`, the Potency result was “inactive”.

With `CCCCCCCCCCCCCCCCCC(=O)OCC(O)CO` (stereo not drawn), the Potency entry was “inactive”.

With `Cc1c[nH]c2ccccc12`, the Potency result is “inactive”.

With `CC(=O)Nc1ccc(CC(=O)O)cc1`, the Potency entry is “inactive”.

For the compound `NNC(=O)c1ccncc1`, the Potency result was “inactive”.

For `CC(=O)O[C@@H]1CC2C3CCc4cc(OC(=O)c5ccccc5)ccc4C3CCC2(C)[C@H]1OC(C)=O` (stereo partly drawn), the Potency result was “inactive”.

With `Oc1ccc(Cl)c2cccnc12`, the Potency entry was “inactive”.

Consider `CC(=O)Nc1ccccc1`, for which the Potency entry was “inactive”.

As to `C[C@H]1C[C@H](O)c2ccsc2S1(=O)=O`, the Potency entry was “inactive”.

In the case of `CCCCC(CC)CN1CN(CC(CC)CCCC)CC(C)(N)C1` (stereo not drawn), the Potency entry was “inactive”.

As for `COc1cc(/C=C/C(=O)O[C@H]2CC[C@]34C[C@]35CC[C@]3(C)[C@@H]([C@H](C)CCC=C(C)C)CC[C@@]3(C)[C@@H]5CC[C@H]4C2(C)C)ccc1O`, the Potency entry is “inactive”.

Turning to `CC(O)CN(CCN(CC(C)O)CC(C)O)CC(C)O` (stereo not drawn), the Potency entry was “inactive”.

`CC1(COc2ccc(CC3SC(=O)NC3=O)cc2)CCCCC1` (stereo not drawn): the Potency entry is “inactive”.

For `Cc1noc(NS(=O)(=O)c2ccc(N)cc2)c1C`, the Potency result is “inactive”.

For `CC(C)Cn1cnc2c(N)nc3ccccc3c21`, the Potency entry was “inactive”.

Consider `CC(=O)N(CC(O)CO)c1c(I)c(C(=O)NCCO)c(I)c(C(=O)NCC(O)CO)c1I` (stereo not drawn), for which the Potency result is “inactive”.

Turning to `CC(=O)OC(C)C[N+](C)(C)C` (stereo not drawn), the Potency result is “inactive”.

Turning to `CC[C@H](C)C(=O)O[C@H]1C[C@H](O)C=C2C=C[C@H](C)[C@H](CC[C@@H](O)C[C@@H](O)CC(=O)O)[C@H]21`, the Potency entry is “inactive”.

In the case of `Nc1ccc(C(=O)O)cc1`, the Potency result was “inactive”.

Regarding `O=C(O)CN1C(=O)c2cccc3cccc(c23)C1=O`, the Potency result is “inactive”.

Take `O=C1OC(CN2CCOCC2)CN1/N=C/c1ccc([N+](=O)[O-])o1` (stereo not drawn): the Potency result was “inactive”.

As to `Nc1ncnc2c1ncn2Cc1c(F)cccc1Cl`, the Potency result is “inactive”.

The record behind these values is PubChem BioAssay (NCATS).
